Only some compounds are listed: those with a hit (about 3.6% of all), similar ones and a draw of the others.
Mm-Cpn inhibitor: M. maripaludis TRiC chaperonin inhibition; AID 504842; purified Mm-Cpn ATPase, ADP Transcreener TR-FRET; Potency, µM (top dose mostly 76.9 µM), without a hit: top-dose activity, negative = inhibition, usual class: inhibitors; 330,000 compounds, 0.031% hits; note: % is set by controls: 0 for no effect and ±100 for the full control effect; nearly all actives have a fitted effect of over 80% in size
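ATPase turnover read by TR-FRET ADP competition (Eu cryptate antibody/ADP-d2, 665/590 nm): 10uM ATP final, 25nM Mm-CPN final, 30 min 37degC after 10-min compound preincubation, pH 7.4 Tris/KCl/MgCl2/DTT buffer.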
ClpP mod: qHTS Assay for Activators of ClpP | purified B. subtilis ClpP, FRET peptide cleavage, 20 min | Potency, µM (series often up to 57.5 µM), for inactives: at the top dose activity change, negative = active | 340,000 compounds, 1.9% hits | AID 651965, 2013; active = well fitted falling curve with a large enough effect; inconclusive = small, poorly fitted or top-dose-only effect; inactive = no such curve, though single readings can be large or run the other way; note: the source files actives as falling curves though it sought activators and does not explain the sign; nearly all actives have a fitted effect of over 65% in size
Target sequence (P80244 whole entry, looked up): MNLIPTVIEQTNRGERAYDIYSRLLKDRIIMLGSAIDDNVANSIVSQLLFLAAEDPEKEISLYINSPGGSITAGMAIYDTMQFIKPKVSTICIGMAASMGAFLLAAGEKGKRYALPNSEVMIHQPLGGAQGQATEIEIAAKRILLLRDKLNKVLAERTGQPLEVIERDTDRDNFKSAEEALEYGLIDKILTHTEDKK
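FRET quenching reversal measured ClpP activation: 10 microg/mL B. subtilis ClpP at pH 8 with the FRET-FV decapeptide, read at 430 nm after 320 nm excitation. The 20-min minus 0-min signal was scaled between DMSO/no-enzyme wells and ADEP (5.8 microM final).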
Abeta yeast res: A-beta toxicity reversal in yeast; yeast expressing A-beta42, growth rescue, OD600, 48 h; response scale: 0% DMSO, 100% iron-clioquinol control; Potency, µM (doses to about 46.1 µM), hits mostly activators; AID 1347071; 410,000 compounds, 0.063% hits; note: nearly all actives have a fitted effect of over 55% in size
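Yeast A-beta toxicity model in growth medium with pinned compounds, 48 h at 30 C; growth read as absorbance at 600 nm. Normalized to FeCl3/clioquinol equimolar mix (positive) and DMSO (negative).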
TDP43 rescue: TDP-43 toxicity inhibition in yeast; TDP-43 expressing yeast growth rescue, BacTiter-Glo, 24 h; AID 652104; 410,000 compounds, 1.8% hits; Potency, µM (titrated, usually from 46.1 µM), for inactives: top-dose growth rescue (activation), actives largely listed as activators; note: % of control where 0% means no effect; nearly all actives have a fitted effect of over 50% in size
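Yeast expressing TDP-43 (pregrown in raffinose, seeded at OD600=0.02 in galactose medium) exposed to compounds 24 hr at 30 deg C. Growth read by BacTiter-Glo luminescence; rescue of toxicity appears as increased signal.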
FUS yeast rescue: rescues growth of FUS-expressing yeast; S. cerevisiae FUS-expressing, growth rescue, OD600, 24 h; Potency, µM (doses to about 76.6 µM), most hits filed as activators; 390,000 compounds, 0.24% hits;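 note: plate controls were DMSO vehicle for no effect and reference control for full effect; nearly all actives have a fitted effect of over 55% in size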
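Read-out: OD at 600 nm after 24hr at 30C, reporting rescue of FUS-induced yeast toxicity. Cells at OD 0.005 in galactose (2%) minimal medium; compounds tested in a dilution series; CP55940 titration from 92uM final as control.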
aSyn rescue: alpha-synuclein toxicity inhibition in yeast; Yeast expressing alpha-synuclein, growth rescue, BacTiter-Glo, 24 h; Potency, µM (titrated, usually from 46.1 µM), for the others: at the top dose growth rescue (activation), hits mostly activators; 370,000 compounds, 0.14% hits; note: % of control where 0% means no effect; nearly all actives have a fitted effect of over 65% in size
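Readout is rescue of growth in alpha-synuclein-expressing yeast, so inhibitors of toxicity appear as activators. Growth after 24 hr at 30 deg C in galactose medium is quantified by luminescence.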
* = called active by the depositor; i = inactive; ? = inconclusive; . = no result given; ! = not active in a repeat; [ ] = remark or other dose. Unless noted, calls come from the whole dose curve; as a rule, active = well fitted curve in the direction sought with a large enough effect; inconclusive = small, poorly fitted or top-dose-only effect, or another doubt; inactive = no such curve, though single readings can be large; an effect the other way counts as inactive or inconclusive. Potency is the fitted concentration of half-maximal effect.

SMILES	Mm-Cpn inhibitor	ClpP mod	Abeta yeast res	TDP43 rescue	FUS yeast rescue	aSyn rescue
CCCCCCCC(=O)NNC(=O)c1ccc(F)cc1	-2%	-3%	i	1%	i	-7%
Cc1cc(C)n2nc(C(=O)NCc3ccccc3)cc2n1	-2%	25µM*	i	-7%	i	1%
NC(=O)c1ccc(NC(=O)COC(=O)C2(c3ccccc3F)CCCC2)cc1	0%	1%	i	15%	i	0%
CCCCn1c(=O)c2ccccc2n2c(=S)[nH]nc12	-1%	-3%	i	?	i	9%
Cc1c(S(=O)(=O)N(C)C2CCCCC2)c(=O)n(C)c(=O)n1C	-3%	13µM*	i	4%	i	5%
O=C(Nc1ccsc1C(=O)O)c1cccc(Oc2ccccc2)c1	1%	0%	i	-1%	i	5%
Cc1ccc(CCNC(=O)C(CC(C)C)NS(=O)(=O)c2ccc3c(c2)oc(=O)n3C)cc1 (centres undefined)	.	0%	i	-5%	i	.
COc1ccccc1CNC(=O)c1nn(-c2ccc(C)cc2)c(=O)c2c1c1ccccc1n2C	.	14µM*	i	-11%	i	8%
Cc1nn(C)c(C(=O)Nc2ccn(Cc3c(F)c(F)cc(F)c3F)n2)c1[N+](=O)[O-]	3%	-2%	i	7.9µM*	.	7%
Cc1cccc(NNC(N)=S)c1	-1%	.	i	4%	i	5%
CCc1ccc(-c2nc3ccc(Br)cc3c(C(=O)O)c2C)s1	?	25µM*!	i	35µM*	i	-36%
CCCCOC(=O)/C=C/c1ccc(OC(=O)OC)c(OC(=O)OC)c1	0%	-3%	i	14µM*	i	-41%
Cc1ccc(Cl)c2sc(NC(=O)C3=COCCO3)nc12	0%	-13%	i	11µM*	i	-7%
CC(Sc1n[nH]c(N)n1)C(=O)C12CC3CC(CC(C3)C1)C2 (centres undefined)	2%	-2%	i	-2%	i	-3%
Cc1cccc(-c2nnc(NC(=O)c3cccs3)s2)c1	-1%	3%	i	-1%	i	-12%
COc1cc2c(cc1NC(=O)CCC(=O)O)oc1ccccc12	-5%	.	i	?	i	2%
Cc1cccc(Oc2nc3ccccn3c(=O)c2/C=C(\C#N)C(=O)NC2CCS(=O)(=O)C2)c1 (centres undefined)	-6%	25µM*	i	0%	.	0%
C[C@H](N)c1nnc(SCc2ccc(Cl)cc2Cl)o1	0%	1%	i	17%	i	1%
O=C(O)c1ccc(CNCc2ccc(Cl)cc2)s1	.	-1%	i	8%	i	.
CCC(=O)Nc1c(C#N)c2nc3ccccc3nc2n1-c1ccccc1C	-5%	3.5µM*	i	10%	i	2%
COc1ccc(-c2noc(-c3cccs3)n2)cc1OC	-3%	.	i	-15%	i	-7%
CC(=O)/C(=C/c1ccccc1)C(=O)Nc1ccccc1C	1%	-2%	i	2.5µM*	i	?
Cc1ccc(S(=O)(=O)c2cn(C)c3cc(N4CCN(C)CC4)c(F)cc3c2=O)cc1	0%	25µM*!	i	2%	i	0%
Cc1nnc(NC(=O)c2sc3ccccc3c2Cl)s1	-9%	-6%	i	-27%	i	-11%
COc1ccc2c(c1)c1c(c(=O)n(Cc3ccccc3)c(=O)n1CC(=O)Nc1ccccc1F)n2C	.	-5%	i	19%	i	.
c1ccc2oc(-c3csc(NCC4CCCO4)n3)cc2c1 (centres undefined)	-5%	-1%	i	11µM*	i	-2%
O=C1CSC2(C(=O)N(Cc3cccc(F)c3)c3ccccc32)N1c1cccc(C(F)(F)F)c1 (centres undefined)	.	-8%	i	22µM*	i	?

Compound activity: PubChem BioAssay, National Center for Advancing Translational Sciences (NCATS)
